Bioassay records as filed in PubChem BioAssay.
An excerpt weighted towards active compounds, which were near 5.6% of everything screened.
Cardio protect = modulators protecting cardiomyocytes from myocardial damage. protection from H2O2 cell death, % at 20 µM. 360,000 compounds, 0.63% hits. H9c2 cardiomyocytes, H2O2 injury protection, ATPLite, 2 h;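 active = compounds giving at least 50% protection of heart cells from peroxide-induced death in the single-dose screen, raw or plate-pattern-corrected value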
PHOSPHO1 inh = inhibitors of human PHOSPHO1 phosphatase. Q8TCT1. recombinant PHOSPHO1, absorbance phosphatase assay. inhibition, % at 13.3 µM. 290,000 compounds, 1.1% hits; in the data active = inhibition above about 60%
Target sequence (Q8TCT1 whole entry, looked up): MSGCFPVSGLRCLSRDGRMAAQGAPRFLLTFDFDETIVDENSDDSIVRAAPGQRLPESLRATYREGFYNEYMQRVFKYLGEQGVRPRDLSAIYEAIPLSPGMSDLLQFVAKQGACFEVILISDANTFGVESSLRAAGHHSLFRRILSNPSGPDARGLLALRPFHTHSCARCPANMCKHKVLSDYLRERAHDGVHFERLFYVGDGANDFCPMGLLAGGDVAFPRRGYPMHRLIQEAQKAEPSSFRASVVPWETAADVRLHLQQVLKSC
PfM18AAP inh = blocks P. falciparum M18 aspartyl aminopeptidase | inhibition, % at 7.35 µM | recombinant PfM18AAP, H-Glu-NHMec fluorogenic cleavage | 290,000 compounds, 1.2% hits;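 active = inhibition above the campaign mean inhibition over all tested compounds plus 3 SD, cut at about 28% in these data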
ALR inh = human ALR oxidase inhibition via reduced H2O2; P55789; purified ALR, DTT oxidation, H2O2 HRP-luminol luminescence; inhibition, % (test concentration not listed); 290,000 compounds, 3.8% hits; AID 485317;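 active = mean replicate inhibition above about 79%, with every replicate also reaching it, limit read from the data; inconclusive = only one of the two criteria met; inactive = mean below limit and not every replicate reaching it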
Target sequence (P55789 whole entry, looked up): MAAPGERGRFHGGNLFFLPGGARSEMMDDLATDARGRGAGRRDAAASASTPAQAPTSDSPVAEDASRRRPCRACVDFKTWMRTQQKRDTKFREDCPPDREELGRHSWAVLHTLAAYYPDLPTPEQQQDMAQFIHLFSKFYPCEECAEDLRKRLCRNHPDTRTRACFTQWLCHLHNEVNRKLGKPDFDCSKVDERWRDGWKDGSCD
PfG6PD inh = PfG6PD (Plasmodium falciparum) enzyme inhibition. inhibition, % at 20 µM. PfGluPho enzyme, NADPH resazurin-diaphorase fluorescence. 350,000 compounds, 0.78% hits;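 active = inhibition reaching at least a set limit at 20 µM in the primary screen, cut at about 59% in these data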
Of the large screens only hits and unclear results are named; the others gave an inactive call.

COc1cccc(Nc2nc(-c3sc(N)nc3C)cs2)c1	Cardio protect 63, PHOSPHO1 inh 66
O=C(NCc1ccco1)c1cc2ccc(O)cc2oc1=O	PfM18AAP inh 28
Cc1ccc(C(=O)CC(=O)c2ccccc2C)c(O)c1	none
O=C(O)/C=C\C(=O)Nc1ccccc1N1CCN(c2ccccc2)CC1	ALR inh 98.1 (no result: PHOSPHO1 inh)
COC(=O)[C@@H](NCc1ccc(OC)c(B(O)O)c1)C(C)C	none (no result: PHOSPHO1 inh, PfM18AAP inh, ALR inh)
Cc1ccc(N2CCN(S(=O)(=O)c3ccc4c(c3)NC(=O)C(C)C(=O)N4)CC2C)cc1 (stereo not given)	ALR inh 97
O=C(NCc1ccc(F)cc1)C1CCCN(C(=O)Nc2ccc(F)cc2)C1 (stereo not given)	none
CNC(=O)CCc1[nH]c2ccccc2c1Sc1ccccc1	ALR inh 98
Cc1oc(-c2cccc(Cl)c2)nc1CS(=O)(=O)CC(=O)NCCN1CCOCC1	ALR inh 95
CCC1(C)CC(C#N)(C#N)C(=O)NC1=O (stereo not given)	none (no result: PHOSPHO1 inh, PfM18AAP inh, ALR inh, PfG6PD inh)
COc1cc(/C=N/NC(=O)CCn2nc(C)cc2C)ccc1O	none (no result: ALR inh)
Cc1cccc(C)c1NC(=O)CCCSc1nnc(-c2ccc(Cl)cc2)n1-c1ccccc1	none (no result: ALR inh)
CC1(Cc2ccccc2Cl)C(=O)Nc2ccc(OC(F)(F)F)cc21 (stereo not given)	none (no result: PHOSPHO1 inh, PfM18AAP inh, ALR inh, PfG6PD inh)
CCOc1ccc(NC(=O)Cn2c(=O)n(CCCC(=O)NC3CCN(Cc4ccccc4)CC3)c(=O)c3ccccc32)cc1	none
CC(=O)NC12CC3CC(C1)CC(C(=O)Nc1nc4ccc(F)cc4s1)(C3)C2	ALR inh 86
COC(Cn1c(-c2cccc(S(=O)(=O)N(C)C)c2)n[nH]c1=S)OC	PfM18AAP inh 31
CCc1nc2c(OCC(=O)c3ccc(Cl)cc3Cl)cccn2c1N(C)C(=O)COc1ccccc1	none (no result: PHOSPHO1 inh, PfM18AAP inh, ALR inh, PfG6PD inh)
COc1cccc(CNc2cccc3cccnc23)c1O	PfM18AAP inh 31
CCOC(=O)C1CCN(c2c(NCCN(CC)c3ccccc3)c(=O)c2=O)CC1	ALR inh 98
COc1cc(-c2nnc(-c3ccc(N4CCOCC4)cc3)o2)cc(OC)c1OC	Cardio protect 53
O=C(CSc1nnc(CNC(=O)c2c(F)cccc2Cl)o1)Nc1ccc2c(c1)OCCO2	ALR inh 99
CCOC(=O)C(=NCC1CCCO1)NNc1cc(Cl)ccc1Cl (stereo not given)	ALR inh 99
COC(=O)c1c(NC(=O)CSc2ncn[nH]2)sc(C)c1C	none (no result: PHOSPHO1 inh, PfM18AAP inh, PfG6PD inh)
Cc1ccc(NC(=O)NCc2ccccn2)cc1Cl	none
O=C(NN=Cc1ccccc1Cl)c1cccc2ccccc12	none (no result: PHOSPHO1 inh, PfM18AAP inh, ALR inh)
CCOC(=O)Cn1c(=S)[nH]c2c(oc3ccc(Cl)cc32)c1=O	PHOSPHO1 inh 93, ALR inh 96
CC(=O)Nc1ccc(S(=O)(=O)N(Cc2ccco2)Cc2cc3ccccc3[nH]c2=O)cc1	Cardio protect 58
O=C(O)C1CCCCC1C(=O)NCc1ccc(Cl)c(Cl)c1 (stereo not given)	none
Cc1c(NS(=O)(=O)c2cccc(C(=O)Nc3cccc(F)c3)c2)c(=O)n(-c2ccccc2)n1C	none (no result: PHOSPHO1 inh, PfM18AAP inh, ALR inh)
CC(C)c1ccc(NC2CCCN(C(=O)c3cc(C(C)C)[nH]n3)C2)cc1 (stereo not given)	none (no result: ALR inh)
CC1CCC/C(=C\Nc2ccc3c(c2)OCO3)C1=O (stereo not given)	PHOSPHO1 inh 81
CCOCCCn1c(-c2ccc(Cl)cc2)n[nH]c1=S	PHOSPHO1 inh 99.2
O=S(=O)(Nc1ccc(N2CCCCC2)cc1)c1cccc2cccnc12	ALR inh 98
Cc1c(C(=O)N(C)C)c2ccc(Cl)cc2n1O	ALR inh 99
COc1ccc(C2c3sc(=O)[nH]c3SC3C4CCC(C4)C23)cc1OC (stereo not given)	none
Oc1ccc(Nc2nc(-c3cccnc3)cs2)cc1	none
CN=c1scc(C)n1/N=C/c1cc(Br)c(O)c(Br)c1	none (no result: ALR inh)
Nc1nc2ccc(-c3nc4ccccc4o3)cc2s1	ALR inh 97
N#Cc1ccc(Cl)cc1NC(=O)CSc1nc2nc(-c3cccs3)cc(C(F)(F)F)c2c(=O)[nH]1	none (no result: Cardio protect, PfG6PD inh)
O=C(C1CCOCC1)N1CCCC(N2CCN(c3ccc(F)cc3)CC2)C1 (stereo not given)	ALR inh 94
CCCC(=O)N(CCN1CCOCC1)c1nc2cc(C)c(C)cc2s1	ALR inh 95
CC(=O)Cc1nsc(NC(=O)c2ccc(COc3ccccc3)o2)n1	ALR inh 98
